S2 tox – reduces viability in counter-screen for ATXN expression inhibitors. S2 cells (HEK-293 line with an ATXN2-luciferase reporter) viability, CellTiter-Fluor protease fluorescence, 24 h. Potency, µM (titrated, usually from 56.7 µM), actives largely listed as cytotoxic. hit rate 0.49% among 400,000. AID 651635; also: nearly all actives have a fitted effect of over 40% in size
HT1080 IDH1KD tx – kills HT-1080 cells with IDH1 knockdown; HT-1080 IDH1 knockdown viability, ATP luminescence, 48 h; Potency, µM (series often up to 46.1 µM), for inactives: at the top dose activity, negative = toxicity, actives largely listed as cytotoxic; hit rate 2% among 360,000;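 also: 0% = DMSO wells and -100% = cell-free medium wells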
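Knockdown cells (IDH1KD HT-1080) received compounds 2 h after plating at 750 cells/well and were kept 48 h at 37 °C in 5% FBS RPMI. A CellTiter-Glo luminescence read gave % activity for curve fitting.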
ATXN2 expr inh – ATXN2 expression inhibition. HEK-293 ATXN2-luciferase reporter, luminescence, 24 h. Potency, µM (doses to about 57 µM), for the others: top-dose activity change, negative = inhibition, hits mostly inhibitors. hit rate 0.72% among 360,000. AID 1745845; also: % is scaled to controls: 0 for no effect and ±100 for the full control effect; nearly all actives have a fitted effect of over 55% in size
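ATXN2-luciferase reporter cells (luciferase flanked by upstream and downstream ATXN2 gene portions) were treated 24 h at 37 °C with compounds at up to 57 uM. SteadyGlo luminescence gave expression; GF-AFC fluorescence gave viability.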
HepG2 viability – kills HepG2 cells in TGF-b inhibitor counter-screen | HepG2 CAGA-GFP viability, ATP luminescence, 18 h | Potency, µM (doses to about 46.1 µM), without a hit: top-dose activity change, negative = cytotoxicity, most hits filed as cytotoxic | hit rate 0.76% among 410,000
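HepG2 CAGA-GFP cells (1000/well, DMEM with 1% FBS) received compound, then TGF-beta at 500 pg/mL final, and were incubated 18 hours at 37 degrees C. Viability was read by CellTiter-Glo luminescence. Media-only wells were set as complete cell-killing and DMSO as no toxicity.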
HT1080-NT tox – kills 2HG-producing HT-1080-NT fibrosarcoma cells; HT-1080-NT fibrosarcoma viability, CellTiter-Glo ATP luminescence, 48 h; AID 686970; hit rate 1.6% among 360,000; Potency, µM (doses to about 46.1 µM), inactives show at the highest dose activity, negative = less viability, usual class: cytotoxic;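 also: NT is the 2HG producing partner of a matched IDH1 knockdown line; 0% = DMSO-treated cells and -100% = media-only wells without cells; nearly all actives have a fitted effect of over 55% in size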
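A 48-hour cytotoxicity screen used HT-1080-NT cells plated 2 hours before compound delivery. ATP-based CellTiter-Glo luminescence measured viability, normalized to DMSO and no-cell controls.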
TGFb SMAD3 inh – TGF-b pathway inhibition. hit rate 1.2% among 410,000. HepG2 CAGA-GFP TGF-b/SMAD3 reporter, GFP fluorescence, 18 h; TGF-beta stimulated, 500 pg/mL final. AID 588855. Potency, µM (top dose mostly 46.1 µM), for inactives: at the highest dose activity, negative = inhibition, most hits filed as inhibitors; also: % is scaled to controls: 0 for no effect and ±100 for the full control effect; nearly all actives have a fitted effect of over 65% in size
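Per well, imaged GFP fluorescence of HEPG2 CAGA-GFP cells gives the signal; cells get compound, then TGF-beta (500 pg/mL final), 18 h at 37 degrees C; %Activity versus -TGF-beta and +DMSO controls.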
Starred values were filed as active, the others as inactive; i = inactive; ? = inconclusive; . = no result given. In the library only some 3.8% were active in any assay of this set; here they are far more common. Calls follow the shape of the dose curve; as a rule, active = well fitted curve in the direction sought with a large enough effect; inconclusive = small, poorly fitted or top-dose-only effect, or another doubt; inactive = no such curve, though single readings can be large; an effect the other way counts as inactive or inconclusive. Potency is read from the fitted curve at half-maximal effect.

SMILES | S2 tox | HT1080 IDH1KD tx | ATXN2 expr inh | HepG2 viability | HT1080-NT tox | TGFb SMAD3 inh
Cc1ccc(-n2c(=O)c3oc4ccccc4c3n(CC(=O)Nc3ccc(F)c(Cl)c3)c2=O)cc1C | . | . | . | -30% | . | ?
Cc1[nH]c(C)c(C(=O)/C=C/c2ccc([N+](=O)[O-])cc2)c1C | ? | 12µM* | . | -42% | ? | ?
Cc1cccc2cc(CN(CC3CCCO3)C(=O)C3CC3)c(N(C)C)nc12 (stereo unspecified) | i | . | . | . | . | .
c1nc2nc(Nc3ccc(N4CCOCC4)cc3)nc(NC3CCCCC3)c2[nH]1 | . | . | 24µM* | . | . | .
CCOC(=O)N1CCc2c(sc3c2C(=O)NC(c2ccccc2)N3)C1 (stereo unspecified) | i | 15µM* | -2% | -13% | ? | ?
CN1N=C(N)c2cn([C@@H]3O[C@H](COP(=O)(O)O)[C@@H](O)[C@@H]3O)c3ncnc1c23 | . | . | 71% | . | . | .
CCOC(=O)c1ccc(NC(=O)CSc2c3c(nc4cc(Cl)ccc24)CCCC3)cc1 | . | . | . | 14% | . | -20%
COc1cc2ccccc2cc1C(=O)Nc1cccnc1 | i | -4% | 46% | -27% | -1% | 0%
CCN(Cc1ccncc1)Cc1ccc2c(c1)CN(C(=O)c1cccc(-n3nc(C)cc3C)c1)CCO2 | i | . | . | . | . | .
CC(=O)N1CCc2c(sc3c2c(=O)n(CCc2ccccc2)c(=O)n3Cc2ccc(F)cc2)C1 | ? | . | ? | -63% | . | 11µM*
O=C(N/N=C/C(Br)=C/c1ccccc1)c1n[nH]c2c1CCC2 | i | 7.9µM* | -5% | -20% | ? | -10%
COC(=O)c1[nH]c2c(c1C)C(=O)CC(c1ccc(OC)cc1)C2 (stereo unspecified) | i | -8% | 9% | -17% | -1% | 0%
Cc1cccc(CN2C(=O)[C@H]3Cc4c([nH]c5ccccc45)C(C)(C)N3C2=O)c1 | ? | . | ? | -28% | . | 11µM*
COc1ccc(OC)c(-c2nn(-c3ccccc3)cc2C(=O)N2CCc3ccccc3C2)c1 | ? | ? | 9% | 1% | -18% | -13%
COc1cccc(NC(=O)C2CCN(S(=O)(=O)c3c(C)noc3/C=C/c3cccs3)CC2)c1 | . | . | . | -34% | . | ?
CC(C)OCCCNC(=O)c1ccc2c(c1)NC(=O)c1ccccc1S2 | i | ? | -6% | -28% | -11% | ?
O=C(c1cc(-c2ccccc2)on1)N1CCOc2ccc(CN3CCN(c4ccccn4)CC3)cc2C1 | i | . | . | . | . | .
CCc1nc2c(OCc3ccc(Cl)cc3Cl)cccn2c1N(C)C(=O)C1CC1 | 18µM* | -20% | ? | -30% | ? | ?
O=C(Oc1ccc(Cl)cc1)c1ccc2nccnc2c1 | i | 11% | 2% | -10% | 15% | 5%
O=C(Nc1cccnc1)c1ccc(COc2ccccc2Cl)o1 | i | 21µM* | -16% | -39% | ? | -2%
CCOc1ccc2nc(N3CCCC(C(=O)NCCCN4CC(C)CC(C)C4)C3)sc2c1 (stereo unspecified) | ? | ? | -27% | -95% | 16µM* | ?
COc1ccc(-c2ccc(C(=O)Nc3cccc(F)c3)c3occc23)c(C)c1 | i | ? | 69% | -17% | ? | -3%
CCc1ccc(NC(=O)CCS(=O)(=O)c2ccc3c(c2)oc(=O)n3C)cc1 | i | . | -5% | 2% | . | -8%
COC(=O)c1ccc(CSc2nnc3ccc4ccccc4n23)cc1 | i | . | 0% | 3% | . | 4%
CCOc1cc(C(Nc2cc(C)ccn2)c2ccc3cccnc3c2O)ccc1OC (stereo unspecified) | . | . | . | -49% | . | 0.79µM*
Cn1c(=O)c(C#N)c(-c2ccc(F)cc2)c2cc(C(=O)c3cc(Cl)cc(Cl)c3O)cnc21 | i | ? | ? | -45% | ? | 18µM*

Assay outcomes as filed in PubChem.
